Compounds with a hit are over-represented: about 21% of the library has one in this group of screens.
Pf growth 48h: inhibits P. falciparum growth in the first generation, 48 h; AID 504832; Potency, µM (highest dose often 28.7 µM), without a hit: at the top dose activity change, negative = inhibition, most hits filed as inhibitors; hit rate 5.9% among 310,000; P. falciparum luciferase growth in erythrocytes, 48 h; also: potency is read from the fitted curve at half-maximal effect; % is scaled to controls: 0 for no effect and ±100 for the full control effect
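In quantitative HTS format, infected erythrocytes bearing luciferase-reporter parasites were treated for a single generation at 37 C. Luminescence after adding detection reagent served as the growth measure.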
Shiga toxin inh: inhibitors of Shiga toxin in Vero cells; Vero cells, Shiga toxin protein synthesis inhibition reporter; inhibition, % at 38.7 µM; hit rate 9.2% among 290,000; AID 2315; in the data active = inhibition mostly above about 28%, no sharp cut-off; inactive = mostly below about 43%; also: 0% is about no effect
Pf growth 96h: inhibits malaria parasite growth, 96 h | hit rate 6.9% among 320,000 | Potency, µM (titrated, usually from 28.7 µM), for the others: at the top dose activity change, negative = inhibition, hits mostly inhibitors | P. falciparum luciferase reporter growth, 96 h; also: potency is read from the fitted curve at half-maximal effect; % is scaled to controls: 0 for no effect and ±100 for the full control effect
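P. falciparum expressing integrated firefly luciferase, in erythrocytes at 2% hematocrit, 0.05% parasitemia, incubated with compounds 96 h at 37 C, 5% CO2. Growth inhibition read as loss of luminescence; two-generation exposure targets delayed-death apicoplast inhibitors.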
Cycloheximide cs: affects cycloheximide protein synthesis inhibition readout, counter-screen. cell reporter, cycloheximide protein synthesis inhibition counterscreen. max response, %. hit rate 12% among 300,000; in the data active = max response mostly above about 13%, no sharp cut-off; inactive = mostly below about 14%; also: read at 38.3 µM for the half of the compounds with a filed dose; 0% is about no effect
AMA1-RON2 inh: inhibitors of Plasmodium falciparum AMA1-RON2 interaction. AlphaScreen AMA1-biotinylated RON2 peptide binding. Potency, µM (titrated, usually from 58.2 µM), for inactives: top-dose activity change, negative = inhibition, actives largely listed as inhibitors. hit rate 0.2% among 360,000. AID 720542;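 also: potency is read from the fitted curve at half-maximal effect; 0% = vehicle wells and -100% = peptide control; nearly all actives have a fitted effect of over 45% in size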
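AMA1 (3D7) with his tag at 25 nM final met compounds first, then biotinylated RON2 peptide at 25 nM; detection used donor plus acceptor beads, 10 µg/mL apiece, read by AlphaScreen after 30 min at room temperature.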
HCV inh: blocks hepatitis C virus; Huh7.5.1 HCVcc-Cre infection, luciferase reporter, 44 h; Potency, µM (doses to about 41.8 µM), without a hit: at the highest dose activity change, negative = inhibition, usual class: inhibitors; hit rate 3.4% among 340,000; also: potency is read from the fitted curve at half-maximal effect; % is scaled to controls: 0 for no effect and ±100 for the full control effect
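Whole-lifecycle infectious HCVcc-Cre system; cells 1,000/well, compound then virus (~0.5 moi) added 4 h after plating, 44 h culture. Luciferase read 15 sec following 15 min substrate incubation, room temp.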
* = called active by the depositor; ? = inconclusive; . = no result shown; ! = a repeat was not active; [ ] = dose if it differs, or a comment. Unless noted, calls follow the shape of the dose curve; as a rule, active = well fitted curve in the direction sought with a large enough effect; inconclusive = small, poorly fitted or top-dose-only effect, or another doubt; inactive = no such curve, though single readings can be large; an effect the other way counts as inactive or inconclusive.

SMILES | Pf growth 48h | Shiga toxin inh | Pf growth 96h | Cycloheximide cs | AMA1-RON2 inh | HCV inh
CCC(C)(C)NC(=O)CN(C(=O)CNS(=O)(=O)c1ccc(C)cc1)c1ccc2c(c1)OCCO2 | 6.6µM* | -12 | . | -2 | 0% | -2%
CCCCCCN1CC(C(=O)OCC)C(=O)C1=O (configuration not stated) | 23% | 18 | ? | -4 | -1% | 2%
COc1cccc(NC(=S)Nc2ccc(F)cc2)c1 | 25% | 35 | -3% | 2 | 46% | -11%
O=c1[nH]c(-c2ccccc2Cl)nc2c1sc(=S)n2-c1ccccc1 | 51% | 4 | 56% | 4 | -11% | 8%
NC(=O)c1ccccc1N/C=C/C(=O)c1ccco1 | 107% | 69* | -11% | 30* | 4% | -7%
Cc1ccccc1C(=O)c1c[nH]c(C(=O)N=CN(C)C)c1 | 12% | -13 | 12% | -2 | 13% | -20%
O=C(NC(=S)Nc1ccccc1[N+](=O)[O-])c1cncc(Br)c1 | 8% | 38 | 2.6µM* | -2 | 52% | -1%
COc1ccccc1NC(=O)COC(=O)C1CC2C=CC1C2 (configuration not stated) | 36% | 25 | 61% | 15* | 15% | -4%
CC1CCc2cc(F)ccc2N1C(=O)CCl (configuration not stated) | ? | -10 | ? | 19 | 23% | ?
CCOC(=O)N1CCN(S(=O)(=O)c2c(C)nc3sccn3c2=O)CC1 | 6% | -6 | ? | -3 | 6% | ?
Cc1ccccc1Cn1cc(NC(=O)c2cc(C3CC3)on2)cn1 | ? | 73* | -9% | 44* | 3% | -12%
NS(=O)(=O)c1ccc(N=Cc2c(O)n(-c3nccs3)c(=O)c3ccccc23)cc1 | 4.7µM* | -2 | ? | 0 | -23% | 9%
CC(=O)NCCC(=O)Nc1nc(-c2ccc3ccccc3c2)cs1 | 28% | 52* | 3% | 29* | -6% | 4%
CCOC(=O)C1=C(COC(=O)Cc2ccccc2[N+](=O)[O-])NC(=O)NC1C (configuration not stated) | . | . | . | . | 5% | .
On1onc2c3cc(-c4ccccc4)nc3ccc21 | ? | 128* | . | 69* | -26% | 2.2µM*
COc1ccc(COc2cc(-c3cccc(OC)c3)nc3ccc(NC(=O)c4ccc(OC)cc4)cc23)cc1 | 13µM* | -11 | 4.7µM* | -1 | -2% | 7.1µM*
O=C(Nc1cccnc1)c1cc(-c2ccc(Cl)c(Cl)c2)on1 | 78% | 47* | ? | 21* | 5% | 5%
O=c1c2cc3c(=O)n(-c4ccccc4O)c(=O)c3cc2c(=O)n1-c1ccccc1O | 1% | 106* | -15% | 27* | 20% | 4%
CC(=O)C(Cc1ccccc1)NC(=O)CN(C)Cc1ccccc1Cl (configuration not stated) | ? | -16 | ? | 14 | 3% | -4%
CC1CCc2ccccc2N1CC(=O)Nc1cccc(S(=O)(=O)N2CCCC2)c1 (configuration not stated) | 12µM* | . | ? | . | ? | 32µM*
Cc1cccc(C)c1Nc1nc2ccccc2o1 | ? | -4 | -5% | -4 | -6% | -26%
COc1ccc(NC2=NCC(C)S2)cc1 (configuration not stated) | 21% | 18 | 45% | 17* | 4% | 8%
COc1ccc(OCC(=O)NNC(=O)c2cccnc2)cc1 | 0% | -2 | 10% | 3 | 11% | 24%
CC(=O)Nc1ccc(NC(=O)C(OC(=O)c2ccccc2)C(OC(=O)c2ccccc2)C(=O)O)cc1 (configuration not stated) | 1% | 13 | ? | -1 | -14% | 10%
Cc1ccccc1CN1CCNC(=O)C1CC(=O)NC1CCCCCCC1 (configuration not stated) | ? | -4 | 2.6µM* | -4 | 32% | 4%
SMILES | Pf growth 48h | Shiga toxin inh | Pf growth 96h | Cycloheximide cs | AMA1-RON2 inh | HCV inh
CCC1(c2ccc(Cl)cc2)NC(=O)N(Cc2ccc(C(=O)OC)cc2)C1=O (configuration not stated) | ? | -8 | ? | 10 | -13% | 10µM*
COc1cc(Br)c(/C=C/c2ccc3cccc(O)c3n2)cc1OC | 2.6µM* | 2 | 2.1µM* | 11 | 106% | 10µM*
CCn1nc(C)cc1C(=O)N1CCCC(C(=O)c2ccccc2SC)C1 (configuration not stated) | -10% | -5 | 0% | 1 | 0% | ?
O=C(N/N=C/c1ccsc1)c1c[nH]c2ccccc12 | 19% | 67* | 0% | 47* | -8% | 28%
Cc1cc(NC(=O)Nc2cccc(Cl)c2)no1 | . | . | . | . | 8% | .
CC(C)Cc1cc(C(=O)N2CCN(C(c3ccccc3)c3ccccc3)CC2)no1 | . | -10 | -1% | -2 | -1% | 0%
O=S(=O)(c1ccccc1)N1N=C(c2ccc(Br)cc2)CC1c1ccco1 (configuration not stated) | ? | 19 | ? | 12 | -6% | ?
CN(CC(=O)Nc1ccccc1C(=O)Nc1ccccc1)C1CCCCC1 | . | . | . | . | -4% | ?
Cc1ccc(COC(=O)c2nn(C)c(=O)c3ccccc23)cc1 | 18% | -2 | 32% | -1 | -5% | 10µM*
CCN(CC)S(=O)(=O)c1ccc(Cl)c(NC(=O)c2ccc(C#N)cc2)c1 | -18% | -7 | -7% | -2 | -4% | ?
CCN(Cc1ccncc1)C(=O)c1cc(COc2c(F)cccc2F)on1 | 5% | -3 | 10µM* | 9 | -2% | -4%
COc1ccc(-n2nc(C(=O)O)c3csc(N)c3c2=O)cc1 | . | -4 | . | -8 | . | .
CC(=O)c1cc(Cl)ccc1OCC(=O)NC1CCCC1 | 5% | . | -5% | . | -2% | ?
COc1cccc(C(=O)N(C)c2nnc(-c3ccncc3)s2)c1 | 44% | 14 | 52% | 6 | 15% | 2%
O=C(Nc1nc2c(s1)CCCC2)c1ccc(Br)s1 | -54% | 111* | 16% | 42* | -14% | ?
COc1cccc(C2C(=O)c3ccccc3C2=O)c1 | -2% | 32 | 4% | -2 | -5% | 17%
Nc1nnc(SCc2cn3cc(Cl)ccc3n2)s1 | 125% | 84* | 111% | 28* | 6% | 11%
Cc1ccc2occ(/C=N/NC(=O)c3ccc(Cl)cc3)c(=O)c2c1 | 3% | -15 | 0% | -2 | 31% | -2%

Screens deposited in PubChem BioAssay by National Center for Advancing Translational Sciences (NCATS).
